Bioassay records deposited in PubChem by several laboratories.
Compounds with a hit are over-represented: about 4% of the library has one in this group of screens.
Shn3 inh set2 = reduction of Shn3 3'UTR firefly luciferase signal, primary screen, Schnurri-3 inhibitor project, cell-based, Clone20 osteoblasts, set 2; Clone20 osteoblast Shn3 3'UTR firefly luciferase, 24 h; inhibition, % at 12.5 µM; 360,000 tested, 0.52% active; AID 588674, 2011;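 active = mean inhibition of at least 75% with every replicate also reaching 75%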;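 also: 0% = median of neutral control wells and 100% = pilot-screen positive control compound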
PAX8 reporter = inhibitors of PAX8-driven TPO luciferase reporter, primary screen, RMG-I cells, single concentration; SteadyGlo, 24 h; inhibition, % at 12.6 µM; 360,000 tested, 1.2% active;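 active = mean replicate inhibition at least 60% with every replicate also reaching 60%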;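 also: luciferase light reporting Pax8 driven TPO promoter activity; plate controls were median of neutral control wells for no effect and mitoxantrone controls for full effect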
Beta apoptosis = inhibitors of cytokine-induced beta cell apoptosis, primary screen, luminescence. AID 435005, 2010. protection from apoptosis, % (test concentration not listed). INS-1E cytokine-induced death, ATP luminescence, 48 h; percent of positive-control rescue, neutral wells zero. 300,000 tested, 0.8% active;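 active = Every replicate reaches about 75%, or at least half do and their mean reaches it too, limit read from the data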;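 also: 0% = cytokine-treated negative control wells and 100% = positive control rescue; higher means more ATP so stronger rescue from cytokine killing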
Gli-Sufu block = Gli-Sufu pathway antagonists, primary screen, luciferase luminescence, Sufu-KO-LIGHT cells, uHTS. Sufu-KO-LIGHT fibroblasts, Gli luciferase reporter luminescence. inhibition, % at 5 µM. 340,000 tested, 0.74% active. AID 588413, 2011;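 active = inhibition above about 55%, limit read from the data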;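 also: 0% = DMSO-treated cells and 100% = wells with medium but no cells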
Mdm2-MdmX inh = inhibitors of human Mdm2-MdmX association, primary screen, cell-based, luminescence, split luciferase, SaOS-2, uHTS. Protein Mdm4 (Homo sapiens) + E3 ubiquitin-protein ligase Mdm2 (Homo sapiens), …. 330,000 tested, 3% active. inhibition, % at 8 µM. SaOS-2 split-luciferase Mdm2/MdmX complementation;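 active = inhibition of at least 50% at 8 µM in the primary screen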
Target sequence (O15151 whole entry, looked up): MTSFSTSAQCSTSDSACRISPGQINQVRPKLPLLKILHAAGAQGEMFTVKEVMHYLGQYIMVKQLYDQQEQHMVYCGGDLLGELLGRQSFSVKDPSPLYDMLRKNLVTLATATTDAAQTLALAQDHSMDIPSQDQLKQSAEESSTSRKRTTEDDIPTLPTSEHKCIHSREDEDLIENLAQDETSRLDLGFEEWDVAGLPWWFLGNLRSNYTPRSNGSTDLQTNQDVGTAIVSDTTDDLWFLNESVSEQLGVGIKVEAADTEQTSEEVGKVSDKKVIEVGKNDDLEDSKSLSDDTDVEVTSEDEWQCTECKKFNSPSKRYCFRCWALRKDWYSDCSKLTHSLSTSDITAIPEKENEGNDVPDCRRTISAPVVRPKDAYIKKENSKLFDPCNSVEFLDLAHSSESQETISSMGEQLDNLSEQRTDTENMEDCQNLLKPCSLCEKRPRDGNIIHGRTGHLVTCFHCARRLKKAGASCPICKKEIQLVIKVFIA
Target sequence (Q00987 whole entry, looked up): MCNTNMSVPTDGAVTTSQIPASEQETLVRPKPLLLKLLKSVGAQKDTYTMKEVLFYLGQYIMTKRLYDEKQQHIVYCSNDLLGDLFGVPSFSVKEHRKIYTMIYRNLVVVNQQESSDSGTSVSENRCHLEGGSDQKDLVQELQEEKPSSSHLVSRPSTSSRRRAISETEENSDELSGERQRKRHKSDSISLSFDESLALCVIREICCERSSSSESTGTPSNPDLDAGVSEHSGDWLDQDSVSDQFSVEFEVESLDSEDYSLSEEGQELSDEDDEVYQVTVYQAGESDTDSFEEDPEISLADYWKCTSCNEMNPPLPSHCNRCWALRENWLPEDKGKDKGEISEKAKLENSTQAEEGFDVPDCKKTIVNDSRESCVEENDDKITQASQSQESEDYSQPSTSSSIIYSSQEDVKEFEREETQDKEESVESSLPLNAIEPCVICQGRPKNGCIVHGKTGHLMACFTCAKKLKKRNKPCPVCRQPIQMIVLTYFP
CSC inhib = cancer stem cell viability inhibitors, primary screen, luminescence; cancer stem cell-like cells viability; inhibition, % at 7.5 µM; 300,000 tested, 1.1% active; AID 2717, 2010; in the data active = inhibition above about 75%; tested in HMLE shEcad cells
Mdm2-MdmX conf = Mdm2-MdmX complex disruptors, retested hits, confirmation, luminescence, single concentration | shares compounds with Mdm2-MdmX inh | Mdm2-MdmX binding, luminescent assay | inhibition, % at 8 µM | 10,000 tested, 55% active; in the data active = inhibition above about 40%
FLuc counter = full-length luciferase signal inhibition, confirmation, counter-screen for Mdm2/MdmX interaction inhibitor project, cell-based, single concentration, SaOS-2; shares compounds with Mdm2-MdmX inh; SaOS-2 full-length luciferase counterscreen, luminescence; inhibition, % at 8 µM; 6,200 tested, 77% active; AID 504607, 2011;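 active = mean inhibition at 8 µM reaching about 37%, which flags the compound as non-specific, limit read from the data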;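 also: p53-null SaOS-2 cells with luciferase driven by a doxycycline-inducible promoter; compound on cells about two nights before reading with doxycycline added after day one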
An asterisk follows results filed as active; · = no result given.

SMILES	Shn3 inh set2	PAX8 reporter	Beta apoptosis	Gli-Sufu block	Mdm2-MdmX inh	CSC inhib	Mdm2-MdmX conf	FLuc counter
O=C(O)c1ccc(NC2=C/C(=N/S(=O)(=O)c3cccs3)c3ccccc3C2=O)cc1	18	36	·	·	·	·	·	·
CC(=O)c1ccc(N2CCN(C(=O)c3cc(-c4ccncc4)nc4ccc(Br)cc34)CC2)cc1	-7	13	7	12	58*	13	37	105*
Cc1csc2nc(COC(=O)c3ccc(Cl)c([N+](=O)[O-])c3)cc(=O)n12	4	-13	-1	-13	89*	-16	8	·
CCOC(=O)/C(=C\c1ccccc1)C(=O)c1cc(C(C)=O)c(Nc2ccccc2)s1	98*	·	98*	11	97*	76*	93*	45*
Oc1ccccc1N=Cc1c(O)ccc2oc3c(c12)CCCC3	2	29	-2	4	52*	17	44*	72*
CC(C)(C)c1ccc(Cn2c(=N)n(CC(O)c3ccco3)c3ccccc32)cc1 (stereo unspecified)	83*	·	38	65*	98*	10	84*	40*
Cn1nc(CC(=O)Nc2ncc(Br)s2)c2ccccc2c1=O	69	·	7	36	59*	20	25	·
O=C1/C(=C\c2ccccc2)SC(=S)N1CCC(=O)N1CCCCC1CCO (stereo unspecified)	-74	48	-48	4	72*	-7	3	·
O=C(Nc1nnc(-c2ccc3c(c2)CCCC3)o1)c1ccc(Cl)cc1Cl	-11	-7	-3	-3	51*	68	25	·
COCC(C)NC(=O)CCS(=O)(=O)c1nc(-c2ccc(OC)cc2)cc(C(F)(F)F)n1 (stereo unspecified)	-9	·	-27	19	43	-23	·	·
CCOC(=O)C(C(C)=O)c1c(Br)c(O)c(O)c2c(C(=O)c3ccc(C)cc3)coc12 (stereo unspecified)	65	·	95*	50	64*	103*	60*	47*
CS(=O)(=O)N1CCCCN2[C@H](C1)[C@H](c1ccc(-c3cccc(C#N)c3)cc1)[C@@H]2CO	·	5	·	·	·	·	·	·
CCCN1CCN(CCCNC(=O)c2cc3c(s2)-c2c(C)cccc2OC3)CC1	-20	0	46	37	62*	14	25	·
COCCOC(=O)c1[nH]c2c(c1C)C(=O)CC(c1ccco1)C2 (stereo unspecified)	66	46	18	-4	34	54	·	·
COc1ccc(N2CCN(CCCn3c(=S)[nH]c4ccccc4c3=O)CC2)cc1	10	3	8	12	86*	33	67*	47*
COc1ccc(S(=O)(=O)Nc2ccc3c(c2)C(=O)N([C@H](C)CO)C[C@H](C)[C@H](CN(C)Cc2ccncc2)O3)cc1	·	-4	·	·	·	·	·	·
O=C(C[C@H]1CC[C@H]2[C@@H](COC[C@H](O)CN2C(=O)Nc2ccc(F)cc2)O1)NCCCN1CCOCC1	·	-18	·	·	·	·	·	·
CO[C@@H]1CN(C)C(=O)c2ccc(NC(=O)Cc3ccccc3)cc2OC[C@@H](C)N(C(=O)c2ccccc2F)C[C@@H]1C	·	22	·	·	·	·	·	·
Cc1cc2c(cc1C)N(Cc1ccc(Cl)cc1)C1=NCCCN12	46	16	4	7	56*	6	39	90*
CCOC(=O)C(=O)/C(C#N)=C/Nc1ccccc1	-19	·	-6	17	28	-3	·	·
CCOC(=O)C1=C(C)Nc2nc3ccccc3n2C1c1ccccc1 (stereo unspecified)	-16	4	-3	9	54*	23	8	·
O=C(C[C@@H]1CC[C@H]2[C@@H](COC[C@H](O)CN2Cc2ccccc2F)O1)N[C@H]1CCN(Cc2ccccc2)C1	·	1	·	·	·	·	·	·
COc1cc(CC2COC(=O)C2(O)Cc2ccc(O)c(OC)c2)ccc1O (stereo unspecified)	69	·	·	17	-7	-10	·	·
O=C(N[C@H]1CC[C@@H](CCNC(=O)c2ccccc2F)O[C@H]1CO)c1cnccn1	·	-6	·	·	·	·	·	·
CN1CCN(C(=O)c2cc3c(c(-c4cccc(C#CCC5CCCC5)c4)n2)[C@H](CCO)N(S(=O)C(C)(C)C)C3)CC1 (stereo partly specified)	·	-55	·	·	·	·	·	·
SMILES	Shn3 inh set2	PAX8 reporter	Beta apoptosis	Gli-Sufu block	Mdm2-MdmX inh	CSC inhib	Mdm2-MdmX conf	FLuc counter
Clc1cccc(OCCN2CCN(CCOc3cccc(Cl)c3)CC2)c1	74	-18	20	-12	69*	36	35	·
O=C(C[C@H]1C[C@H](C(=O)N2CCOCC2)[C@@]2(CCC3CCCC3)c3[nH]c4cc(-c5ccco5)ccc4c3CCN2C1=O)NCC12CC3CC(CC(C3)C1)C2	20	10	·	-3	54*	·	19	·
O=C(NCCc1ccccc1)C(c1cccs1)N(C(=O)CCl)c1ccc(Cl)cc1 (stereo unspecified)	57	111*	18	95*	99*	64	100*	52*
CCC(=O)Nc1nnc(SCC(=O)c2ccc3c(c2)Cc2ccccc2-3)s1	0	·	·	-4	55*	18	5	·
N/C(=N\NC(=O)c1sccc1OCc1ccc(Cl)cc1Cl)c1ccccn1	64	1	78*	-3	62*	-3	65*	35
O=[N+]([O-])c1ccc2ncnc(Nc3ccc4c(c3)OCCO4)c2c1	15	-20	-5	·	56*	6	58*	30
O=C(Cn1cnc([N+](=O)[O-])c1)Nc1cc(Oc2ccc(Cl)cc2Cl)cc([N+](=O)[O-])c1	5	·	17	-11	56*	72	26	·
COc1ccc(CNC(=O)COC(=O)c2ccccc2OCC(=O)Nc2ccc(SC(F)F)cc2)cc1	16	-8	-1	-8	99*	-7	16	·
CCCCCN1C=CC(=C2C(=O)c3ccccc3C2=O)C=C1	93*	99*	39	59*	78*	55	83*	21
Cc1ccc(/C=C2\SC(=S)N(CCCC(=O)Nc3ccccn3)C2=O)cc1	72	·	-10	47	69*	8	68*	52*
O=C(Nc1ccc(F)cc1)Nc1nnc(COc2ccccc2F)s1	6	-3	21	3	91*	61	82*	44*
COC(=O)c1cc(OC)c(OC)cc1NC(=S)Nc1cccc(Cl)c1	2	·	-4	-2	7	·	·	·
CC1CC(C)CN(Cc2nc(N)nc(Nc3ccc4ccccc4c3)n2)C1 (stereo unspecified)	5	·	17	-4	62*	56	67*	57*
